Compound activity from PubChem BioAssay.
Only some compounds are listed: those with a hit (about 1.4% of all), similar ones and a draw of the others.
MEX-5 binding: C. elegans MEX-5 TCR-2 RNA binding activity. activity score (negative = inhibition of binding), % at 10 µM. MEX-5/FITC-TCR2 RNA binding, fluorescence polarization; active compounds read low. 300,000 tested, 0.38% active. AID 1832;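 active = inhibition past about -25% in most replicates, and total fluorescence under double the plate's negative control median, limit read from the data; inconclusive = replicates evenly split on the limit, or fluorescence at least double controls; inactive = too little inhibition in most replicates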;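 also: 0% = DMSO and -100% = 5 µM competing unlabeled TCR2 RNA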
GLD-1 RNA inh: GLD-1-TGE RNA interaction inhibition (C. elegans); purified GLD-1 + fluorescein TGE RNA, fluorescence polarization; inhibition, % at 5.96 µM; 320,000 tested, 0.44% active; AID 2280;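 active = percent inhibition above a per-plate cutoff, the plate mean of test compounds plus 3 SD, cut at about 30% in these data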;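 also: 0% = DMSO wells with GLD-1 and probe and 100% = wells lacking GLD-1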
Target sequence (Q17339 whole entry, looked up): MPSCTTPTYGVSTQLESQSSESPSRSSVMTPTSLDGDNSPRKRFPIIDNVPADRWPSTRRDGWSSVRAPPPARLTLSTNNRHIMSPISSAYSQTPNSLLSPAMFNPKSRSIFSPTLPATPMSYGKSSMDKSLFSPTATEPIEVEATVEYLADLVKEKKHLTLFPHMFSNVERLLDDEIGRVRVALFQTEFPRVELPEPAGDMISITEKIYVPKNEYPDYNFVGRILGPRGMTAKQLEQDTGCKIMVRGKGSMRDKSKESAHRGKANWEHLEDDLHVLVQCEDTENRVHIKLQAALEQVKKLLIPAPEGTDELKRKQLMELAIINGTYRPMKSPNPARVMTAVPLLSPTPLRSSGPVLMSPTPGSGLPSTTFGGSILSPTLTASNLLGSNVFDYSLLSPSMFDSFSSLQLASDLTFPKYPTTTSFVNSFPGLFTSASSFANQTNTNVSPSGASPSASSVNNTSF
Bcl-xL primary: blocks human Bcl-xL binding to Bim BH3 peptide. GST-Bcl-xL / FITC-Bim BH3 peptide fluorescence polarization. AID 2129. inhibition, % at 10.9 µM. Q07817. 320,000 tested, 0.7% active;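 active = inhibition above the mean of all tested compounds plus 3 SD, cutoff set per campaign, cut at about 30% in these data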;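 also: 0% = DMSO wells and 100% = unlabeled Bim-BH3 peptide competitor; inhibitors lower millipolarization by displacing the labeled peptide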
E coli Lon inh: E. coli protease La inhibition; P0A9M0; purified E. coli Lon protease, fluorescence polarization; inhibition, % at 7.94 µM; 360,000 tested, 0.42% active; AID 602123; in the data active = inhibition above about 13%, passing the limit was not always enough;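 also: 0% = enzyme with probe and DMSO and 100% = no enzyme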
MCL1-BIM inh: inhibitors of human MCL1 binding to BIM-BH3 peptide; 320,000 tested, 0.68% active; AID 2057; inhibition, % at 10.9 µM; Q07820; GST-MCL1 / FITC-Bim-BH3 fluorescence polarization;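 active = inhibition above the mean inhibition of all tested compounds plus 3 SD, set per campaign, cut at about 40% in these data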;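 also: 0% = DMSO wells and 100% = unlabeled Bim-BH3 peptide control; higher means more loss of mP so more displacement of Bim peptide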
* marks the source's active call; other numbers are inactive results; ? = inconclusive; nt = no result given.

SMILES	MEX-5 binding	GLD-1 RNA inh	Bcl-xL primary	E coli Lon inh	MCL1-BIM inh
CCCCC1=CC2=CC(=O)C(C)(OC(=O)c3cccs3)C(=O)C2=CO1 (stereo unspecified)	-12	30	27	-20	39
COc1ccc(OC)c(S(=O)(=O)Nc2ccc(O)c(Sc3ncn[nH]3)c2)c1	-34*	4	9	0	16
COc1cccc(/C=N/N2CCN(c3ccccc3OC)CC2)c1	-1	6	1	6	1
Oc1ccc(-c2csc(Nc3ccccn3)n2)cc1O	-32*	5	27	1	22
CC1OC(Oc2c(-c3cc(O)c(O)c(O)c3)oc3cc(O)cc(O)c3c2=O)C(O)C(O)C1O (stereo unspecified)	-48*	nt	nt	-3	nt
Cc1nc(N=Nc2ccc(O)cc2)n[nH]1	-29*	-4	1	-7	1
Cc1c(S(=O)(=O)c2ccccn2)c(N)n(Cc2ccccc2)c1C	-2	22	55*	-21	47*
CC(C)(C)c1cc2nc(NCCOc3ccccc3)ccn2n1	nt	nt	nt	-5	nt
OCCOc1ccc(C2=NCCO2)cc1	-50*	1	-2	-2	7
CCN(CC)C(=O)C1=C(C)N(CCCN2CCCC2=O)C(=O)C(CC(=O)NC(c2ccccc2)c2ccccc2)C1 (stereo unspecified)	nt	nt	nt	1	nt
Cc1cccn2c(=O)c(C=C(C#N)C#N)c(N3CCN(c4cccc(Cl)c4)CC3)nc12	-1	20	39*	3	43*
CCc1nc2ccc(C(=O)NCC3CCCCC3)cn2c1N(CCC(C)C)CCN(C)C	nt	nt	nt	19	nt
CCOc1cc(/C=N/n2c(COc3ccccc3)n[nH]c2=S)ccc1O	1	-16	-8	-8	-19
CC(NC(=O)Nc1ccc([N+](=O)[O-])cc1)C(c1cccs1)N1CCCC1 (stereo unspecified)	-2	4	52*	13	2
CC1CN(C(=S)Nc2ccc(SC(F)F)cc2)CC(C)O1 (stereo unspecified)	2	3	0	8	6
O=C1CS/C(=N/N=C/c2ccncc2)N1	3	2	3	-5	2
COc1ccc(C(=O)Nc2cc(C(C)=O)c(C)oc2=O)cc1	-2	-8	3	-5	-2
N#CC1C(=O)NC(=O)C(C#N)C12CCCc1sccc12 (stereo unspecified)	nt	nt	nt	-9	nt
CC(=O)c1cc2ccc(O)cc2oc1=O	-2	25	48*	1	37
C[C@H](CO)N1C[C@H](C)[C@@H](CN(C)CC2CC2)OCc2cnnn2CCCC1=O	nt	nt	nt	-2	nt
CCCc1ccc2oc(C(=O)NCCc3nc(C(=O)OCC)cs3)c(C)c2c1	-3	nt	nt	-8	nt
Cc1ccccc1-n1c(=O)cc(NCC2CCCO2)[nH]c1=O (stereo unspecified)	-2	11	36*	-6	17
O=C(O)CSc1cc(NS(=O)(=O)c2cccc([N+](=O)[O-])c2)c2ccccc2c1O	-66*	nt	nt	12	nt
COc1cccc(CCN2C(=O)C(=O)N([C@@H](CNCc3ccccc3)Cc3ccccc3F)C[C@@H]2C(C)(C)C)c1	nt	181*	5	nt	6
CCOc1ccc2[nH]c(C)c(CN3CCOCC3)c(=O)c2c1	-8	6	8	4	4
SMILES	MEX-5 binding	GLD-1 RNA inh	Bcl-xL primary	E coli Lon inh	MCL1-BIM inh
CN(C)S(=O)(=O)c1cc(NC(=O)CN2CCc3ccccc32)ccc1Cl	-8	24	45*	6	45*
COC(=O)CCCC1=CC2=CC(=O)C(C)(OC(=O)c3cnc4ccccc4n3)C(=O)C2=CO1 (stereo unspecified)	-67*	94*	95*	nt	114*
CCCC(C)C(=O)Nc1ccc(Cl)cn1 (stereo unspecified)	-1	8	162*	-3	3
CCn1c(SCc2nc3sc(C(=O)O)c(C)c3c(=O)[nH]2)nc2ccccc21	-43*	0	24	-42	28
Cc1ccc(C)c(N2CCN(C(=O)c3ccc(N4CCCC4=O)cc3)CC2)c1	-2	12	130*	-8	9
CCCOc1ccc(N2C(=O)CC(NCCNc3ccc(S(=O)(=O)CC)cc3)C2=O)cc1 (stereo unspecified)	2	2	59*	2	4
Oc1cc2c(cc1O)C1c3ccc(O)c(O)c3OCC1(O)C2 (stereo unspecified)	nt	35*	34*	10	77*
CCc1c(C)nc(SCC(=O)c2cccs2)c(C#N)c1C	-34*	-24	-1	-44	-7
O=C(NC1CC1)c1ccc2sc([C@@H]3O[C@H](CO)[C@H](O)[C@H](O)[C@H]3O)nc2c1	nt	nt	nt	-4	nt
COc1ccccc1N1CCN(/N=C/c2cccc(Cl)c2)CC1	1	4	33*	1	-5
CCCNC(=O)CCn1nc(-c2ccc(C)cc2)c2ccccc2c1=O	1	1	34*	-2	0
CCN1/C(=C2/SC(=S)N(NC(C)=O)C2=O)Sc2ccccc21	-46*	nt	nt	-28	nt
Cc1ccccc1-c1cc2nc(Nc3ccc(F)cc3)n(C)c(=O)c2s1	nt	nt	nt	-8	nt
CN(Cc1ccon1)C(=O)CC1C(=O)NCCN1Cc1ccc(Cl)c(F)c1 (stereo unspecified)	-4	25	36*	8	35
O=C(O)c1ccccc1-c1c2cc(I)c(=O)c(I)c-2oc2c(I)c(O)c(I)cc12	nt	49*	110*	21	115*
CCc1nc2ccc(C(=O)N(C)Cc3ccco3)cn2c1N(C)Cc1ccc(OC)cc1	nt	nt	nt	-9	nt
CCOC(=O)N(C)C[C@@H]1OCc2cnnn2CCCC(=O)N([C@H](C)CO)C[C@@H]1C	nt	nt	nt	0	nt
Cn1cc(C2=C(c3ccc(Cl)cc3Cl)C(=O)NC2=O)c2ccccc21	?	-10	60*	-64	24
S=c1[nH]nc(-c2ccccn2)n1/N=C/c1ccccc1	-1	1	-11	-13	-13
O=C(NNc1ccccc1)C(=O)NNS(=O)(=O)c1ccc([N+](=O)[O-])cc1	-35*	8	12	0	19
COc1ccccc1/C=c1\sc2nc(-c3ccccc3OC)nn2c1=O	nt	1	6	-1	-3
Oc1c(Br)cc(Br)cc1/C=N/n1c(-c2ccccc2)n[nH]c1=S	4	-3	-18	-10	0
Cc1cc(C)c([C@@H]2C[C@H]3CN(C4CCCC4)C(=O)[C@]34CCCN24)c(-n2cccn2)c1	-21	25	34*	12	29
COc1ccc(C(=O)NC(=S)Nc2cccnc2)cc1Cl	-2	52*	12	15	15
Cc1cc2cc(CNC(=O)c3cccc([N+](=O)[O-])c3)ccc2n1C	-1	10	6	8	6
CCCCN1C(=O)/C(=C2/Sc3ccccc3N2C)S/C1=N\c1ncn[nH]1	-69*	-41	-33	-70	-39
